Shiga toxin inh: Shiga toxin inhibition; inhibition, % at 38.7 µM; AID 2315; 290,000 compounds, 9.2% hits; Vero cells, Shiga toxin protein synthesis inhibition reporter; in the data active = inhibition mostly above about 28%, no sharp cut-off; inactive = mostly below about 43%; also: 0% is about no effect
LmPK inhibitor: blocks Leishmania mexicana pyruvate kinase activity. Q27686. purified LmPK, Kinase-Glo ATP luminescence, 1 h. Potency, µM (series often up to 57.5 µM), for the others: at the highest dose activity change, negative = inhibition, most hits filed as inhibitors. 290,000 compounds, 0.37% hits. AID 1721; also: potency is read from the fitted curve at half-maximal effect; % is scaled to controls: 0 for no effect and ±100 for the full control effect
Target sequence (Q27686 whole entry, looked up): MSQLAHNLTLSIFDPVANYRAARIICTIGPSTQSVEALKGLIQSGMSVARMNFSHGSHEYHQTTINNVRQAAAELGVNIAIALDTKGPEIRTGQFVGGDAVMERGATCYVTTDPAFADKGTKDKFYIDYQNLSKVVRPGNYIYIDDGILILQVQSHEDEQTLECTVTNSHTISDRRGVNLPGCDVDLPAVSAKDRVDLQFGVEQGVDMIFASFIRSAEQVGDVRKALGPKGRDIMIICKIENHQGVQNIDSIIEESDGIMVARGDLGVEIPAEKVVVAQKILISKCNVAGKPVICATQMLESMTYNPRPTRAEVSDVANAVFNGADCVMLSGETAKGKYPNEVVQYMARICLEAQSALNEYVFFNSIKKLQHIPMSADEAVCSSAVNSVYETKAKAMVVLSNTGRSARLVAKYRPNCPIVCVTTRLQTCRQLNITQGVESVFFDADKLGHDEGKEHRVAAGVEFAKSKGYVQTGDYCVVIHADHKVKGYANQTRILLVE
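In 50 mM imidazole pH 7.2 with 7 mM MgCl2, LmPK (0.1 nM) turned over PEP (0.5 mM) and ADP (0.1 mM) for 1 h at room temperature. Luciferase read-out of ATP.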
CHX counter: affects cycloheximide protein synthesis inhibition readout, counter-screen; 300,000 compounds, 12% hits; cell reporter, cycloheximide protein synthesis inhibition counterscreen; max response, %; in the data active = max response mostly above about 13%, no sharp cut-off; inactive = mostly below about 14%; also: read at 38.3 µM for the half of the compounds with a filed dose; 0% is about no effect
Pf growth 96h: P. falciparum growth inhibition at 96 hours. P. falciparum luciferase reporter growth, 96 h. Potency, µM (top dose mostly 28.7 µM), for the others: at the top dose activity change, negative = inhibition, hits mostly inhibitors. 320,000 compounds, 6.9% hits; also: potency is read from the fitted curve at half-maximal effect; % is scaled to controls: 0 for no effect and ±100 for the full control effect
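Plates of compound plus infected erythrocytes (2% hematocrit, 0.05% parasitemia final) incubate 96 hours, 37 C, 5% CO2. Detection reagent added; reduced luminescence from the parasites' luciferase reporter flags inhibition.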
Pf growth 48h: P. falciparum growth inhibition at 48 hours (one generation). AID 504832. Potency, µM (series often up to 28.7 µM), inactives show top-dose activity change, negative = inhibition, most hits filed as inhibitors. P. falciparum luciferase growth in erythrocytes, 48 h. 310,000 compounds, 5.9% hits; also: potency is read from the fitted curve at half-maximal effect; % is scaled to controls: 0 for no effect and ±100 for the full control effect
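Read-out is firefly luciferase luminescence from an integrated reporter in P. falciparum, so falling signal marks reduced parasite growth. Infected erythrocytes were at 2% hematocrit and 0.1% parasitemia (final) in Albumax-supplemented RPMI 1640.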
* hit, by the source's call; ? = inconclusive; / = no result given; + = active, no number; [ ] = another dose, or the depositor's remark. Hits are enriched below; roughly 22% of the tested compounds scored in any of these assays. Unless noted, calls follow the shape of the dose curve; as a rule, active = well fitted inhibition curve with a large enough effect; inconclusive = small, poorly fitted or top-dose-only effect, or another doubt; inactive = no such curve, though single readings can be large or run the other way.

SMILES | Shiga toxin inh | LmPK inhibitor | CHX counter | Pf growth 96h | Pf growth 48h
Cc1cc(Cl)ccc1NC(=S)N(CCCN1CCOCC1)Cc1cccs1 | -4.9 | -0.6% | -3.0 | 11.7µM* | ?
CC1CCN(CC(O)COC2CC(C)CCC2C(C)C)CC1 (stereo not drawn) | 18.5 | 2.3% | -2.5 | ? | 11.7µM*
CC(C)(C)NC(=O)/C=C/c1ccc(C(F)(F)F)cc1 | 95.7* | 3.1% | 76.3* | 60.7% | 61.5%
CC(=O)N1CCc2c(sc(NC(=O)Cc3ccccc3)c2C(N)=O)C1 | -5.6 | -0.4% | -1.8 | ? | 1.6%
CC1CCCCN1C(=O)c1ccc(Br)o1 (stereo not drawn) | -5.1 | -4.7% | 1.4 | ? | 0.1%
CCOc1cc(/C=N/NC(=O)CN2CCOCC2)ccc1OCc1ccccc1 | -17.3 | -2.3% | 10.3 | ? | ?
COc1cccc(CN2CC(C(=O)NCc3cccc(N4CCCC4)c3)CCC2=O)c1 (stereo not drawn) | 6.3 | 0.2% | 14.8 | ? | ?
COc1cc(SC)ccc1C(=O)Nc1ccc2c(c1)CCN2S(C)(=O)=O | -11.8 | 8.1% | 0.9 | / | 2.0%
CC1=C(C#N)C(C(F)(F)F)(C(F)(F)F)N=C(c2ccco2)N1 | -10.9 | 1.3% | -4.4 | 8.28µM* | -5.5%
O=C(NC(=S)Nc1cccc(Cl)c1N1CCCC1)c1ccc(-c2cccc([N+](=O)[O-])c2)o1 | 15.0 | -2.6% | -6.3 | -12.2% | 10.4%
COc1ccccc1-c1noc(-c2cccs2)n1 | 110.7* | ? | 44.0* | 173.9% | 208.2%
COCCn1c(N2CCCC2)nc2c1c(=O)[nH]c(=O)n2C | -7.2 | 6.3% | -2.1 | 49.9% | 13.1µM*
COC(=O)c1ccc(OC(=O)C2CSC3(C)CCC(=O)N23)cc1 (stereo not drawn) | / | / | / | 23.4% | ?
O=C(Cc1cccc2ccccc12)Nc1ccc(-c2cc3ccccc3oc2=O)cc1 | 2.5 | -2.7% | -6.2 | ? | 11.7µM*
COc1cc2c(cc1OC)C1=C(C#N)CCC(=NC(=O)c3ccc(Cl)cc3)N1CC2 | -13.2 | -2.2% | -2.0 | ? | -1.9%
O=C(CCNC(=O)c1ccccc1Cl)NCC1COc2ccccc2O1 (stereo not drawn) | / | / | / | 0.9% | ?
CCOc1ccccc1NC(=O)c1cc(-c2ccccn2)nc2ccccc12 | / | / | / | ? | 14.7µM*
O=C1Nc2cc(C(=O)NCCCN3CCCC3)ccc2S/C1=C/c1ccccc1F | -1.4 | -6.0% | 5.3 | 13.1µM* | ?
CCOc1ccc2nc(NC(=O)c3ccoc3C)sc2c1 | 41.6 | 12.6µM* | 24.1* | -14.5% | -53.3%
c1ccc(-c2nn3c(C4CCCCC4)nnc3s2)nc1 | -6.1 | -1.3% | -3.9 | 53.1% | 9.7%
COc1ccc(C2N(Cc3ccccc3)CC(=O)N2/N=C(\C)c2ccccc2)cc1 (stereo not drawn) | 70.9* | 2.2% | 24.5* | -12.7% | 10.5%
CCOC(=O)c1cccc(C2=CC(=O)CC(C)(C)C2)c1 | / | / | / | ? | -15.1%
COCCN1CCN(C(=O)c2ccc3oc(CCc4ccccc4)nc3c2)CC1 | 35.1 | -1.4% | 23.4* | -17.2% | 26.7%
O=C1C2C(C(=O)N1Cc1cccnc1)C1C=CC2C12CC2 (stereo not drawn) | -9.0 | -2.9% | -1.0 | -6.0% | 3.3%
COc1ccc(C(=O)NNC2=CC(=O)CC(C)(C)C2)cc1OC | -10.4 | 5.1% | -3.6 | ? | -6.3%
SMILES | Shiga toxin inh | LmPK inhibitor | CHX counter | Pf growth 96h | Pf growth 48h
C=CCn1c(SCC(=O)c2cccs2)nc2sc(C)cc2c1=O | -4.3 | -8.4% | 1.2 | 18.1%[5.75 µM] | -9.9%
CC1=CC2=NC(=O)CC(C)(C(=O)N(CC(=O)NC(C)(C)C)Cc3cccs3)N2C=C1 (stereo not drawn) | -7.0 | -9.1% | -2.0 | 36.0% | 1.3%
CCOC(=O)c1ccc(NCCc2ccc(OC)c(OC)c2)c(N)c1 | 15.5 | -2.5% | 10.4 | ? | 9.28µM*
c1ccc(-c2ccccc2OCCOCCN2CCCCC2)cc1 | -6.4 | 0.9% | -2.5 | 44.4% | ?
Cn1cc(/C=C2\C(=O)NC(=O)N(c3ccccc3)C2=O)c2ccccc21 | -9.5 | 11.8% | -5.3 | 3.1% | 22.9%
CCCCN1C(=O)C(=O)N(c2ccccc2)C1=S | + | -8.9% | 66.6* | 57.0% | -16.5%
Cc1cc(C(=O)OCC(=O)c2cccs2)ccc1[N+](=O)[O-] | / | / | / | 4.7% | 34.2%
CCCn1c(SCC(=O)Nc2cc(C(=O)O)ccc2C)nc2sc3c(c2c1=O)CCC3 | / | / | / | 5.1% | 1.9%
COc1ccc(N(CC(=O)N2CCN(C)CC2)S(=O)(=O)c2cc(C)ccc2OC)cc1Cl | -14.9 | -2.4% | -1.9 | 8.28µM* | -10.5%
O=C(Nc1cccnc1)OCc1ccccc1 | 35.9 | -0.2% | 18.6* | -15.6% | 50.8%
O=C(CNC(=O)c1ccc(Cl)c([N+](=O)[O-])c1)OCN1C(=O)c2ccccc2C1=O | / | / | / | 35.0% | 49.5%
CCOC(=O)C1CCCN(Cc2ccc(OC)c(OCc3ccccc3)c2)C1 (stereo not drawn) | -5.4 | -10.7% | -2.0 | ? | 0.7%
COc1ccc(C(=O)Nc2nnc(-c3ccco3)s2)cc1 | 71.8* | ? | 36.7* | 315.4% | /
CCC(=O)O[C@@H]1CC(=O)O[C@H](C)CC=CC=C[C@@H](O)[C@H](C)C[C@H](CC=O)[C@H](O[C@H]2O[C@H](C)[C@@H](O[C@H]3C[C@@](C)(O)[C@@H](OC(=O)CC)[C@H](C)O3)[C@H](N(C)C)[C@H]2O)[C@H]1OC | -6.8 | 2.4% | -7.0 | 0.828µM* | ?
O=C(NC(Cc1ccccc1)c1ccc2c(c1)OCCCO2)c1ccc(F)cc1 (stereo not drawn) | 29.7 | -1.4% | 20.3 | 9.28µM* | /
CCc1cc2c(=O)n(C(C)C(=O)OC3CCCCC3)cnc2s1 (stereo not drawn) | 37.4* | -11.7% | 41.4* | -5.4% | 100.8%
Cc1ccc(-c2nnn(CC(=O)N(Cc3cccs3)C(C(=O)NC3CCCC3)c3ccncc3)n2)cc1 (stereo not drawn) | -5.1 | 8.8% | -0.7 | ? | 5.86µM*
COc1ccc(N=c2oc3ccccc3cc2C(=O)Nc2ccccn2)cc1OC | 97.5* | -20.7% | 52.1* | ? | 70.1%
COc1cccc(C(=O)C2CCCN(C(=O)CCc3scnc3C)C2)c1 (stereo not drawn) | 9.1 | 1.0% | 21.8* | ? | -15.8%
O=C(c1cc2cc(Br)ccc2[nH]1)N1CCc2ccccc21 | 16.5 | 5.4% | 18.6* | 1.47µM* | ?
N#Cc1cccc(NC(=O)Nc2cccs2)c1 | 19.6 | -2.4% | -1.8 | / | ?
CCc1cccc(N(C)C(N)=Nc2cccc3ccccc23)c1 | -6.6 | -0.3% | -3.8 | 9.53µM* | 13.5µM*
COc1ccc(/C=N/Nc2nc(-c3cccnc3)nc3ccccc23)c(OC)c1 | 3.9 | -2.7% | -1.9 | 37.8% | ?
O=C(NCCCN1CCCC1=O)c1cc(S(=O)(=O)N2CCOCC2)ccc1Cl | -3.7 | 0.3% | -2.7 | 10.5% | 6.5%
O=S(=O)(N/N=C1/CC(c2ccccc2)Oc2ccccc21)c1ccc(Br)cc1 (stereo not drawn) | 25.0 | -2.7% | 28.0* | 18.7% | /
c1ccc(-c2ccccc2OCCN2CCCC2)cc1 | -13.6 | -2.0% | -0.5 | 13.1µM* | 6.1%
COc1ccc2c(c1)cc(C(O)c1ccccn1)n2S(=O)(=O)c1ccccc1 (stereo not drawn) | 41.0* | -2.6% | 19.4* | 5.4% | 9.8%
COc1ccc(CCN2CC(C(=O)N3CCN(C(C)=O)CC3)CCC2=O)cc1 (stereo not drawn) | -5.4 | -9.3% | 2.6 | -18.8% | 0.0%
